# Experimental data: PubChem BioAssay (NCI)
# This is part of a sample that, as a whole, favours compounds with a hit. Of some 83,000 tested, about 20% had one in any assay.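 Single-dose data. Exposure time 48 hours. Values below 10 considered active.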 A number with no mark means an inactive call. Active and inactive are the calls of the source.
# Key:
# Experiment in all cases: NCI-60 one-dose screen, 48 h (100 = growth as untreated, 0 = no growth, -100 = all killed)
# Conditions in all cases: 10 µM unless noted
# [1] = test system: DU-145 prostate
# [2] = test system: K-562 leukemia
# [3] = test system: MALME-3M melanoma
# [4] = test system: MDA-MB-231 breast
# [5] = test system: RXF 393 renal
# [6] = test system: SF-268 CNS
# [7] = test system: SF-295 CNS
# [8] = test system: SF-539 CNS
# [9] = test system: UACC-257 melanoma
# [10] = test system: M14 melanoma
Structure (SMILES),growth [1],growth [2],growth [3],growth [4],growth [5],growth [6],growth [7],growth [8],growth [9],growth [10]
CCOP(=O)(Nc1ccc2c(c1)/C(=N/NC(N)=S)c1ccccc1-2)OCC,102%,103%,139%,59.7%,90.1%,98%,116%,84.7%,113%,108%
CCn1nccc1NC(=O)C(=O)c1cn(Cc2ccc(F)cc2)c2cccc(OC)c12,106%,79.9%,109%,91.9%,90.1%,98.1%,106%,98.1%,97.6%,88.1%
CCCCCCCCCCCCCCCCCCOc1ccccc1COP(=O)(O)OOCC[N+](C)(C)C,9.26% (active),1.4% (active),-12.3% (active),-40.7% (active),-64.7% (active),10.6%,27.2%,7.74% (active),11.5%,-29.1% (active)
N#C[Se]CCN1C(=O)c2ccccc2C1=O,35.1%,26.1%,17.7%,55.9%,-9.88% (active),20.2%,6.62% (active),33.4%,7.13% (active),25.5%
O=c1[nH]cc(N(CCCl)CCCl)c(=O)[nH]1,52.4%,83%,62.5%,95.2%,68.6%,52%,49.6%,46.2%,62%,73.5%
CN(C)CCCOc1ccc2c(c1)c(C(=O)C(=O)NCCO)cn2Cc1ccccc1,106%,106%,97.1%,104%,89.1%,97.7%,103%,103%,102%,101%
C1CCC([PH+](C2CCCCC2)C2CCCCC2[PH+](C2CCCCC2)C2CCCCC2)CC1.O=C(C1[CH-]CCCC1)C1CCCC[N-]1.[Au] (stereo not given),-38.7% (active),5.08% (active),-66.3% (active),-54.9% (active),-95.2% (active),-28.5% (active),-46.8% (active),-87.9% (active),-45.6% (active),-52.2% (active)
O=C1C(N2CC2)=C(N2CC2)C(=O)C(N2CC2)=C1N1CC1,-15.5% (active),29.2%,-67.5% (active),93.3%,-73.4% (active),19.9%,-17.9% (active),-67.1% (active),-44.1% (active),-82.4% (active)
CC(=O)O[C@H](C[C@H](C(C)C)N(C)C(=O)[C@@H](NC(=O)[C@H]1CCCCN1C)C(C)C)c1nc(C(=O)N[C@@H](Cc2ccccc2)C[C@H](C)C(=O)O)c(C)s1,21.8%,14%,58.5%,23.5%,53.9%,29.7%,15.9%,4.22% (active),46.3%,6.5% (active)
CO[C@H]1CC[C@@]2(C)C(=CC[C@@H]3[C@@H]2CC[C@]2(C)C(=O)C(=O)C[C@@H]32)C1,116%,101%,111%,103%,26.3%,103%,110%,104%,120%,102%
O=C1C2CC=CCC2C(=O)N1SC(Cl)(Cl)Cl (stereo not given),109%,45.1%,81.8%,103%,63.6%,104%,134%,91.3%,105%,92.1%
C[N+](C)(C)Cc1cc(Cl)ccc1O,108%,99.9%,93.2%,109%,110%,106%,108%,102%,96.5%,94.8%
COC(=O)[C@@H](C)C[C@H](Cc1ccccc1)NC(=O)c1csc([C@@H](C[C@H](C(C)C)N(C)C(=O)C2(NC(=O)[C@H]3CCCCN3C)CCC2)OC(C)=O)n1,2.83% (active),2.16% (active),67.1%,-13.6% (active),82.9%,17.6%,6.3% (active),-10.9% (active),60.2%,5.56% (active)
COC(=O)CCc1c[nH]c2ccc(N(CCCl)CCCl)cc12,33.3%,70.7%,71%,121%,46.8%,40.6%,32.9%,23.2%,85.9%,45.4%
NC(=O)CNc1ccc([As]=[As]c2ccc(NCC(N)=O)cc2)cc1 (stereo not given),60.3%,19%,47.2%,30%,32.1%,24.6%,94%,0.244% (active),37.2%,57.7%
Clc1ccc(CSC(Cn2ccnc2)c2ccc(Cl)cc2Cl)cc1 (stereo not given),68.3%,10.2%,21%,64.7%,15.3%,50.2%,10.7%,44.4%,23.1%,29.7%
CC(C)(C)C(=O)OCOP(=O)(OCOC(=O)C(C)(C)C)C1CCCN(O)C1=O (stereo not given),20%,8.42% (active),12.3%,5.67% (active),-9.35% (active),4.35% (active),54%,27.4%,18.9%,26.6%
COc1ccc(Nc2ccc([N+](=O)[O-])cc2[N+](=O)[O-])cc1CN(CCCl)CCCl,35.8%,24.4%,55.1%,44.1%,-1.08% (active),24.9%,37.6%,15.9%,62.9%,46.7%
Cc1ccc(C(Cc2ccccc2)NCCO)cc1 (stereo not given),104%,104%,97.2%,103%,99.2%,98%,98.3%,85.1%,92%,87%
O=C1N[C@@H]2[C@@H](O)[C@@H](O)[C@H](O)C[C@H]2c2cc3c(c(O)c21)OCO3,-19.1% (active),1.86% (active),-48.7% (active),-27.9% (active),-37.3% (active),-4.43% (active),-11.5% (active),-29.7% (active),-21.8% (active),-81.7% (active)
CC(=O)OC1CCC2C3CCC4=C/C(=N/OC(=O)c5ccc(N(CCCl)CCCl)cc5)CCC4(C)C3CC(C)C12 (stereo not given),79.6%,18.2%,76.3%,78.5%,67.9%,62.9%,81.5%,75.6%,105%,89.6%
Cc1cc(C)cc(Nc2nc3c(s2)CC[C@@]2(C)C3=CC[C@@H]3[C@@H]2CC[C@]2(C)C(=O)CC[C@@H]32)c1,41.2%,17.1%,79.6%,77.5%,-7.45% (active),67.4%,42.9%,23%,87.9%,83.4%
CC[C@H](C)[C@H](NC(=O)[C@H]1CCCCN1C)C(=O)N(C)[C@H](C[C@@H](OC(C)=O)c1nc(C(=O)NC23CC(C(=O)OC)(C2)C3)cs1)C(C)C,-5.33% (active),5.87% (active),67.3%,15%,35.9%,23.2%,2.38% (active),-22% (active),46.6%,4.22% (active)
COC(=O)[C@]12CCC(C)(C)C[C@H]1[C@H]1C(=O)C[C@@H]3[C@@]4(C)C[C@@]5(CC(C)(C)[C@@H]4CC[C@@]3(C)[C@]1(C)CC2)OO[C@@](C)(C(F)(F)F)O5,107%,88.3%,108%,94.8%,95.3%,93.1%,95.7%,101%,102%,99.2%
C/C(=C\c1ccn(-c2ccc(N)cc2)n1)[C@@H]1C[C@@H]2O[C@]2(C)CCC[C@H](C)[C@H](O)[C@@H](C)C(=O)C(C)(C)[C@@H](O)CC(=O)O1,-8.99% (active),11.4%,36.7%,33.5%,-0.234% (active),37.4%,18.6%,-2.33% (active),59.5%,-17% (active)
